# Reference: PubChem BioAssay (EPA / NIEHS)
# Records with an inconclusive call do not appear. The source made the active and inactive calls. How the source made its calls: active means hit-call score of the fitted dose curve at least 0.9, where 1 is the maximum; inconclusive means response in the unintended direction; inactive means score below 0.9.
# Assay: ACEA_ER_AUC_viability: ACEA Biosciences xCELLigence Real-Time Cell Analysis on Estrogen Receptor Agonism for Viability (AID 2283782);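 further: hit means loss of impedance signal meaning reduced cell growth or viability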
# In short: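 Continuous-exposure impedance cell analysis uses T-47D cells in charcoal-stripped serum, eight 1:4 dilutions topping at 100 uM final, biological duplicate. Area under the growth curve at 80 h is fitted against DMSO baseline.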
Compound,outcome,AC50
Brc1ccc(Br)cc1,inactive,–
C=C(C)C(=O)OCC(CC)CCCC (stereo not given),inactive,–
C=CC(=O)NC(C)(C)CC(C)=O,inactive,–
Nc1cccnc1,inactive,–
ClCCN1CCOCC1,–,31.6 µM (active)
O=[N+]([O-])c1ccc(Nc2ccccc2)cc1,inactive,–
O=C/C(Cl)=C(/Cl)C(=O)O,–,73.9 µM (active)
CCCCCCCCCCBr,inactive,–
O=[N+]([O-])c1cc([As](=O)(O)O)ccc1O,inactive,–
CCN(N=O)C(N)=O,inactive,–
O=S(=O)(c1ccc(Cl)cc1)c1cc(Cl)c(Cl)cc1Cl,–,69.2 µM (active)
CCOC(=O)c1ccccc1S(=O)(=O)NC(=O)Nc1nc(Cl)cc(OC)n1,inactive,–
CC1(C)[C@H](C(=O)O[C@H](C#N)c2cccc(Oc3ccccc3)c2)[C@@H]1/C=C(\Cl)C(F)(F)F,–,42.5 µM (active)
CCOC(=O)Cc1ccccc1,–,50 µM (active)
C=C(C)C(=O)OCCCCOC(=O)C(=C)C,–,30.7 µM (active)
CN(C1CCCCC1)C1CCCCC1,–,68.6 µM (active)
CC(C)(C)c1cc([N+](=O)[O-])cc(C(C)(C)C)c1O,–,24.3 µM (active)
O=C(Cc1ccccc1)OCCc1ccccc1,–,82.5 µM (active)
Cc1ccc(CCl)cc1,–,40.7 µM (active)
O=C(CCl)NCO,inactive,–
C=CCN=C=S,inactive,–
CC[N+](CC)(CC)CC,inactive,–
CC(C=O)Cc1ccc2c(c1)OCO2 (stereo not given),inactive,–
CC(C)[C@H](C(=O)OC(C#N)c1cccc(Oc2ccccc2)c1)c1ccc(OC(F)F)cc1 (stereo not given in full),–,38 µM (active)
OC[P+](CO)(CO)CO,–,50 µM (active)
